Values joined by “and” are separate entries in the source; they are usually repeats but may differ in a detail not shown here. Equal values may be shown once. Hit rate of the full screen: of about 300,000 compounds, about 37,000 (12%) were called active. Shown is part of a subset that was picked to be rich in actives. Values without a mark were called inactive. Rule as the data show it: active = max response mostly above about 13% (no sharp cut-off); inactive = mostly below about 14%.

The experiment can be described thus: Cycloheximide Counterscreen for Small Molecule Inhibitors of Shiga Toxin. Also: read at 38.3 µM for the half of the compounds with a filed dose; 0% is about no effect. The following applies: cell reporter, cycloheximide protein synthesis inhibition counterscreen; hits give high values. (A counterscreen serves to expose hits that act by an unwanted route or on another target.)
As to `COc1cc(NC(=O)CN2C(=O)NC(C)(c3ccc(OC(F)F)cc3)C2=O)cc(OC)c1OC` (stereo not given), the max response is -2.19%. The result for `O=C(Nc1ccc(N2CCOCC2)cc1)c1ccc(-c2ccccc2[N+](=O)[O-])o1` reads 21.5%. Take `O=S(=O)(Nc1ccc(Cl)cn1)c1cnc(Cl)c(Br)c1`: the max response was -1.38%. The result for `CC(C)N(Cc1ccccc1)C(=O)COC(=O)c1cnccn1` reads -3.2%; that for `Cc1ccccc1Nc1c([N+](=O)[O-])ccc2nonc12`, 0.319%. The result for `CCCn1nnc2sc3c(c2c1=O)CCC(C)C3` (stereo not given) reads 35.5% (active); that for `COc1ccc2c(c1OC)C(=O)OC2c1c(O)nc(SC)n(-c2ccccc2)c1=O` (stereo not given), -1.46%; that for `O=C(CSc1ccccc1)Nc1ccc(NC(=O)c2ccco2)cc1`, 16.6%. On to `CCNCc1cc2cc(C)ccc2[nH]c1=O`, for which the max response is 4.83%. For the molecule `CCOCCCNC(=O)c1cc2c(=O)n3ccccc3nc2s1`, the max response is 30.4% (active). Consider `CCN1CCN(c2cc3nc(C)n(Cc4ccccc4)c(=O)c3cc2NC(=O)c2ccccc2F)CC1`, for which the max response was -3.92%. Turning to `Cc1ccc(S(=O)(=O)C2(S(=O)(=O)c3ccc(C)cc3)CCCC2)cc1`, the max response was -2.93%. `CCn1c(SCC(=O)NNC(=O)c2ccc(OC)cc2)nnc1C(C)C`: the max response was -1.89%. Then `O=C(NC(=S)Nc1cccc2c(O)cccc12)c1cccc(Br)c1`, with -1.87%; and `Cc1cc(-n2nc(C)cc2C)n2ncc(-c3ccccc3)c2n1`, with 42.3% (active); and `CCOCCOC(=O)C1=C(C)NC(=O)NC1c1ccc2c(c1)OCO2` (stereo not given), with -1.93%. The result for `CC(Sc1nnnn1C1CCCCC1)C(=O)O` (stereo not given) reads 5.78%; that for `Cn1c(SCC(=O)N2CCOCC2)nnc1-c1ccc2ncccc2c1`, -0.963%; that for `O=C(Cc1ccc(Cl)cc1)NCc1nc(-c2ccccc2)no1`, 16.7%. The result for `CCc1ccc(-c2nn(-c3ccccc3)cc2CSC(=N)N)cc1` reads -12.4%; that for `Cc1ccccc1Nc1nc(N)nc(CSc2ccccc2)n1`, 67% (active). Turning to `COc1ccc(OC)c(/C(C)=N\NC(=O)c2cc3cc(Cl)ccc3n2C)c1`, the max response was -5.13%.

For the molecule `CC(=O)Oc1cccc(N2C(=O)CC(Nc3ccc(N4CCOCC4)cc3)C2=O)c1` (stereo not given), the max response was 49% (active). In the case of `CC(C)=CCN1CCN(Cc2cc3ccccc3[nH]2)CC1CCO` (stereo not given), the max response is -3.61%.

Turning to `CC(C)(C)N(Cc1ccccc1)C(=O)COC(=O)CCc1c[nH]c2ccccc12`, the max response is -0.22%. Consider `COc1ccc(CC(=O)NC(C)CCc2ccccc2)cc1` (stereo not given), for which the max response was -0.862%.

Regarding `CN(C)CCCNC(=O)c1ccc2[nH]c3ccccc3c2c1`, the max response was -1.73%. Turning to `Cc1cc(/C=C2/SC(=O)N(CC(=O)N3CCCC3)C2=O)ccc1N1CCOCC1`, the max response was 12.3%. Then `CCOc1ccc(OCC)c(NC(=O)CSc2nnc(Cn3cnc4ccccc43)n2C)c1`, with -0.798%. Then `Cc1ccc(NC(=O)C(=O)NCc2ccco2)c(C)c1`, with 41.1% (active); and `COc1ccc(/C=C2\CCCC3C2=NN(C(=O)c2scnc2C)C3c2ccc(OC)cc2)cc1` (stereo not given), with 11.8%; and `COc1ccc(C(C(=O)NCC2CCCO2)N(C(=O)Cn2nnc3ccccc32)c2ccc(NC(C)=O)cc2)cc1OC` (stereo not given), with -1.07%. Take `Cc1cccc(-n2cnc(C(=O)NNC(=S)Nc3ccccc3)c2)n1`: the max response was -0.715%. Turning to `CN(CC(=O)NCCN1CCOCC1)S(=O)(=O)c1ccc(F)cc1`, the max response was -1.49%. The result for `O=S(=O)(NCc1cccnc1)c1ccc(Br)s1` reads -6.09%; that for `COc1c(O)cc2oc(-c3ccc(O)c(O)c3)cc(=O)c2c1O`, 43% (active) and 45.2% (active); that for `Cc1cc(NS(=O)(=O)c2ccc(NC(=O)C(C)Oc3cccc(C)c3C)cc2)nc(C)n1` (stereo not given), -0.471%.

Take `CCOc1ccc(OCc2ccc(C(=O)Nc3cccc(C)n3)o2)cc1`: the max response was 21.2% (active). The result for `CCC(=O)c1c[nH]c(C(=O)NCC2CCCO2)c1` (stereo not given) reads -0.953%; that for `CC(C)CCNC(=O)C(C)N(C(=O)Cn1nnc(-c2ccc(F)cc2)n1)C1CCCC1` (stereo not given), -1.9%. The result for `Cc1cccc(OCC(=O)Nc2ccc(NC(=O)c3ccco3)c(C)c2)c1` reads 6.82%; that for `COc1ccc(CN(C(=O)c2cccs2)c2nccs2)cc1OC`, -2.68%; that for `CCN(CC)c1ccc(/C=N/NC(=O)c2cnccn2)c(O)c1`, 28.1% (active). With `CC(C)(C)Nc1c(N)c(=O)oc2ccccc12`, the max response was -1.31%.

Consider `COc1ccc(Cc2nnc(SC)[nH]c2=O)cc1`, for which the max response was 4.91%. On to `CC(C)c1nc2ccc(C(=O)O)cc2[nH]1`, for which the max response is 7.51%. For the molecule `CC1(C)COC(c2cccn2Cc2ccccc2Cl)=N1`, the max response was 2.16%. With `COC(=O)c1ccc(NC(=O)CSc2nnc(C3CC3)n2C)cc1`, the max response is -2.61%. Take `CN1CCN(c2ccc(S(=O)(=O)N3CCCCC3)cc2NC(=O)Cc2ccccc2F)CC1`: the max response is 0.822%. Then `NC(=O)Nc1ccccc1C(=O)NCCc1ccccc1`, with 63.4% (active). The result for `COc1ccc(C(=O)Nc2ccc(CN3CCOCC3)cc2)cc1` reads 21.3%; that for `Cc1ccc(C2SCC(=O)N2c2ccccc2)cc1` (stereo not given), 16.9% (active). Then `Cc1ccc(CNC(=O)CCS(=O)(=O)c2ccc3c(c2)CC(C)N3C(=O)C2CC2)o1` (stereo not given), with 22.1% (active); and `CC(C(=O)NC1CCCCC1)N1C(=O)c2cccc3cccc1c23` (stereo not given), with 11.1%.

In the case of `CCCOC(=O)C1=C(C)NC2=C(C(=O)C(C(=O)OC)C(C)C2)C1c1ccc(N(C)C)cc1` (stereo not given), the max response was 12.3%. Then `COCC1CCN(C(=O)c2ccc3oc(Cc4ccccc4)nc3c2)C1` (stereo not given), with 39.1% (active); and `Cc1c(C=O)c2ccccc2n1CCOc1ccccc1`, with 11.4%; and `O=C(O)C1CCN(C(=O)c2cc(F)cc3c2OCOC3)CC1`, with -2.01%. On to `CCOc1ccc(N(C(=O)c2snc(C(N)=O)c2N)C(C(=O)NCC2CCCO2)c2c[nH]c3ccccc23)cc1` (stereo not given), for which the max response is 1.95%. The result for `S=C(Nc1cccc(Cl)c1)Nc1ccc2cn[nH]c2c1` reads 24.8% (active); that for `c1ccc2c(-c3nn4nnnc4c4ccccc34)cccc2c1`, 8.28%; that for `Cc1ccc(Cl)cc1NC(=O)C1CCN(S(C)(=O)=O)CC1`, 8.41%. Then `O=c1cc(CCl)nc2scc(-c3ccccc3)n12`, with 3.02%.

For `COc1ccc(C2C(C#N)=C(N)Oc3cc(N)ccc32)cc1OC` (stereo not given), the max response was 11.4%.

Take `Cc1ccc(C(=O)Nc2nnc(-c3ccncc3)s2)o1`: the max response was 0.697%. For `Cc1ccc(-c2nn(-c3cccc(F)c3)cc2CNCCc2ccncc2)o1`, the max response is 5.75%. With `O=C(O)CCC(=O)Nc1ccc(N2CCOCC2)cc1`, the max response is -3.84%. Then `CCn1c(=S)[nH]c2sc3c(c2c1=O)CCCCC3`, with -1.45%. The result for `COc1ccc(/C=C(/NC(=O)c2ccc(C)cc2)c2nc3ccccc3[nH]2)cc1OC` reads -2.64%; that for `Cc1ccc2c(c1)-c1c(ssc1=S)C(C)(C)N2C(=O)CN1C(=O)c2ccccc2C1=O`, -4.7%. Then `Cc1c(CC(=O)N2CCN(C(=O)C3COc4ccccc4O3)CC2)c(=O)oc2c(O)c(O)ccc12` (stereo not given), with -3.9%; and `N/C(=N\OC(=O)N1c2ccccc2Sc2ccccc21)c1ccc(Br)cc1`, with -1.54%; and `Cc1cc(-c2nc(C)c(-c3nnc(SCC(=O)Nc4ccccc4)n3C)s2)no1`, with -3.06%. For `Cc1cc(/C=C(/C#N)C(=O)Nc2ccc(Cl)cc2)c(C)n1-c1cccnc1`, the max response was 1.53%. Consider `CCCCNC(=O)CCNC(=O)c1ccc(C(C)(C)C)cc1`, for which the max response was 5.17%. For `COC(=O)c1ccccc1NC(=O)c1ccccc1NS(C)(=O)=O`, the max response was -1.19%.

Consider `COc1ccc(C(=O)NCC(=O)N/N=C/c2cccnc2)cc1`, for which the max response was -4.37%. Take `O=C(COC(=O)c1cc2c(s1)CCCC2)NCc1ccccc1Cl`: the max response is -0.034%. Then `COc1cc2c(C(=O)N(C)c3cc(Cl)ccc3OC)cn(C)c(=O)c2cc1OC`, with -3.47%; and `CCOc1cc(/C=C2\SC(N3CCCC(C)C3)=NC2=O)ccc1O` (stereo not given), with 36.5% (active). `Cc1cccc(NC(=O)C2CCN(S(=O)(=O)c3cccc4cccnc34)CC2)c1`: the max response was -2.32%. Then `Cc1ccc2cc3cc(C(=O)N4CCCCCC4)oc3nc2c1`, with 43.7% (active); and `CCCCOc1ccc(C(=O)N/C(=C/C=C/c2ccccc2)C(=O)N2CCOCC2)cc1`, with -4.3%; and `Cc1ccc2c(=O)cc(C(=O)NCCc3ccc(S(N)(=O)=O)cc3)oc2c1C`, with -2.03%. The result for `CCc1cc2c(=O)n(-c3ccccc3)c(SCC(=O)O)nc2s1` reads -0.568%; that for `O=C1CSC(=S)N1c1ccc(O)cc1`, 0.99%. Take `Cc1ccccc1OCC(=O)NCC(=O)OCC(=O)c1ccc2ccccc2c1`: the max response was 1.31%. The result for `Cn1ncc(Br)c1C(=O)NC1CCCC1` reads -6.23%; that for `CCOc1ccc(NC(=O)CN2CCN(CC(=O)Nc3ccc(OC)cc3)CC2)cc1`, -1.52%.

As to `Cc1nn(CC(=O)N2CCCCC2)c(=O)c2nn(-c3ccccc3)c(C)c12`, the max response was -0.579%.

The record behind these values is PubChem BioAssay AID2314 (National Center for Advancing Translational Sciences (NCATS), 2010).
